High-throughput results deposited in PubChem by several laboratories.
Compounds with a hit are over-represented: about 4.1% of the library has one in this group of screens.
TRPM1 prom inh: reduces MITF-dependent TRPM1 promoter luciferase signal; SK-MEL-5 TRPM1 promoter luciferase, 24 h; inhibition, % at 12.5 µM; hit rate 0.83% among 330,000; AID 488899;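 active = mean inhibition across replicates of 60% or more, whatever share of single replicates reaches that level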
LMP1 NFkB inh: reduces LMP1-driven NF-kappaB luciferase signal. inhibition, % at 12.5 µM. hit rate 0.69% among 350,000. AID 504558. LMP1-induced NF-kappaB luciferase reporter cells, luminescence; in the data active = inhibition above about 41%
Peg3 promoter: Peg3 promoter activity inhibition; HeLa PEG-Prom luciferase reporter, luminescence, overnight; inhibition, % at 20 µM; hit rate 1.7% among 360,000; AID 588405;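 active = inhibition of at least 50% at 20 µM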
TWEAK-Fn14 inh: TWEAK-Fn14 signaling inhibition. TWEAK-stimulated Fn14 reporter cells, luciferase luminescence, 8 h. inhibition, % at 10 µM. hit rate 2% among 360,000; in the data active = inhibition above about 50%
TROY NFkB inh: TROY signaling inhibition; Q293 LMP1-TROYcd NF-kB luciferase reporter, 4 h; inhibition, % at 10 µM; hit rate 0.98% among 360,000; AID 1347056;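 active = compounds whose plate-normalised and pattern-corrected inhibition of the luciferase reporter signal at the single screening dose is 50% or more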
Shn3 3UTR inh: Schnurri-3 reporter inhibition in Clone20 osteoblasts; inhibition, % at 12.5 µM; hit rate 0.52% among 360,000; Clone20 osteoblast Shn3 3'UTR firefly luciferase, 24 h;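 active = mean inhibition of at least 75% with every replicate also reaching 75%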
Large screens that a line does not name were inactive; ! = not confirmed by another sample.

O=C(CCl)c1ccc(Cc2ncc(C(F)(F)F)cc2Cl)s1	Peg3 promoter 61
CCN1C(=O)N[C@@H](c2ccco2)C(C(=O)OC)=C1C	none
CC(C)CC(=O)Nc1ccc(-c2nc3ccccc3c(=O)[nH]2)cc1	TWEAK-Fn14 inh 61
NC(N)=Nc1ccc(C=C2C=Cc3ccccc32)cc1	Peg3 promoter 104
NC(=Nc1nc(-c2ccccn2)cc2ccccc12)c1ccccn1	TRPM1 prom inh 65, LMP1 NFkB inh 67, Shn3 3UTR inh 88
O=C(Cn1cnc2c(nnn2-c2ccccc2)c1=O)NCc1ccco1	LMP1 NFkB inh 87
NC(=O)C1CCN(C2=C(NS(=O)(=O)c3ccccc3)C(=O)c3ccccc3C2=O)CC1	none
CCOC(=O)C1=C(COC(=O)CC(C)c2ccccc2)NC(=O)NC1C (configuration not stated)	none (no result: TRPM1 prom inh)
O=S(=O)(Nc1cc(F)ccc1F)c1cccc2nonc12	none
O=C(COC(=O)Cc1ccccc1F)Nc1ccc2c(c1)OCO2	none
COc1cccc2c1Oc1ncccc1N(C(=O)CCC(=O)NCc1ccccc1Cl)C2	none
COc1cc(C(=O)Nc2nc(-c3cccs3)cs2)cc(OC)c1OC	TWEAK-Fn14 inh 56
O=C1/C(=C\c2cc(Cl)c(O)c(Cl)c2)SC(=S)N1Cc1ccccc1	TWEAK-Fn14 inh 60.7, TROY NFkB inh 70.4
COc1c(S(=O)(=O)N2CCCCC2)ccc2c(S(=O)(=O)N3CCCCC3)cccc12	TWEAK-Fn14 inh 64
Cn1c(Cl)nc2ccccc21	none
CC(=O)NC(c1cccc(F)c1)c1nc(-c2cnc3ccccc3c2)cs1 (configuration not stated)	none (no result: TRPM1 prom inh, LMP1 NFkB inh)
CCOC(=O)C1CCN(S(=O)(=O)Cc2ccccc2)C1=O (configuration not stated)	LMP1 NFkB inh 42.8
C=CCn1c(SCC(=O)Nc2cc(C)nn2-c2ccccc2)nnc1C1CCCCC1	none
O=C(CCc1nnc(CCC2CCCCC2)o1)NCCc1cccnc1	none
COc1cccc(N2[C@@H](CC(C)=O)c3ccc(/C=C/C(C)=O)cc3S2(=O)=O)c1	Peg3 promoter 100
O=C(CNc1ccc2ccccc2c1)N/N=C/c1ccc(C(=O)O)cc1	TWEAK-Fn14 inh 53.2
Cc1ccc(C(=O)Nc2cc3[nH]c(=O)oc3cc2C)cc1	none
O=C(Nc1nc2ccc(F)cc2s1)C1CC(=O)N(c2ccc3c(c2)OCCO3)C1 (configuration not stated)	TWEAK-Fn14 inh 55
COC(=O)c1cn[nH]c1NC(=S)Nc1ccc(C)cc1Cl	TWEAK-Fn14 inh 66, TROY NFkB inh 73
COc1cccc(/C=N/NC(=S)Nc2cccc(S(=O)(=O)N(C)C)c2)c1	none
Oc1c(N=Nc2ccccn2)ccc2ccccc12	LMP1 NFkB inh 48, TWEAK-Fn14 inh 80
Cc1ccc(NC(=O)COC(=O)CCC(=O)c2cccs2)c(C)c1	none
COc1ccc(/C=C/C(=O)NCC(=O)N/N=C/c2cccs2)cc1	none
Cc1ccc(NC(=O)CCC(=O)NN=Cc2ccc(C)o2)c(C)c1	none (no result: TRPM1 prom inh, LMP1 NFkB inh)
CCOc1ccc(NC(=O)c2ccc3c(=O)n(-c4ccc(OC)cc4OC)c(=S)[nH]c3c2)cc1	none
CCc1ccc([C@@H]2CC=C(C(=O)O)[C@H](c3ccccc3)N2S(=O)(=O)c2ccc(C)cc2)cc1	none
COc1ccc(CN(C(=O)c2ccco2)c2ccc(Br)cc2)cc1OC	none
NC(=O)c1ccc(NC(=O)COC(=O)CCCOc2ccccc2)cc1	none
O=C(O)c1cnccn1	none
CC(C)Cn1c(-c2ccc(F)cc2)n[nH]c1=S	TWEAK-Fn14 inh 64.9 (no result: TROY NFkB inh)
CC(C)(C)OC(=O)n1cc(CCO)c2ccccc21	none
COc1cc2nc(Nc3ccc(C)c(C)c3)nc(N)c2cc1OC	Peg3 promoter 56.0
CCNc1ccc(Br)cc(C(=O)/C=C/c2ccc(Cl)cc2Cl)c1=O	LMP1 NFkB inh 49
Cc1nn(C)cc1CN(C)Cc1ccc(OCC(O)CN2CCCCC2)cc1 (configuration not stated)	none
CN(c1ccccc1)S(=O)(=O)c1cccc(C(=O)Nc2nccs2)c1	none
COc1cccc(OCC(=O)O/N=C(\N)c2ccc(OC)c(OC)c2)c1	none
Cc1cc(C)c(OCC(=O)Nc2cccc(NC(=O)c3ccco3)c2)c(Br)c1	TWEAK-Fn14 inh 56
C[C@@H]1CN([C@H](C)CO)C(=O)CCCn2cc(nn2)CO[C@H]1CN(C)S(=O)(=O)c1ccc(Oc2ccccc2)cc1	none (no result: TRPM1 prom inh)
O=C(CSCCO)Nc1ccc([N+](=O)[O-])cc1	none
N#CCCCC#Cc1ccc2c(c1)COc1c3ccccc3nn1-2	TWEAK-Fn14 inh 93, TROY NFkB inh 81
CN1C(=O)C(Cl)(Cl)C(=O)c2ccccc21	TWEAK-Fn14 inh 51
C#Cc1cccc(Nc2nc(NC(C)C)nc3ccsc23)c1	TWEAK-Fn14 inh 52.8 (no result: TRPM1 prom inh, LMP1 NFkB inh)
CC(C)(C)C(=O)CNCC(=O)C(C)(C)C	none
COc1ccccc1N(/N=C1\Sc2ccccc2C1=O)C(C)=O	TWEAK-Fn14 inh 79, TROY NFkB inh 78
Cc1cc2c(cc1C)N(C(=O)CCl)CCN2C(=O)CCl	TRPM1 prom inh 94, Peg3 promoter 109
CCOc1ccc(N/C=C/C(=O)c2ccccc2)c([N+](=O)[O-])c1	TWEAK-Fn14 inh 85.9
CC(=O)Nc1cccc(-c2ccnc3c2CC(C)(C(=O)Nc2ccc(C(C)C)cc2)O3)c1 (configuration not stated)	Peg3 promoter 51.6 (no result: TRPM1 prom inh, LMP1 NFkB inh)
COc1cc2nc(N3CCN(C(=O)C4CCCO4)CC3)nc(N)c2cc1OC (configuration not stated)	LMP1 NFkB inh 79!
CN(C)C(=O)C1CCC(=O)N1Cc1cccs1 (configuration not stated)	none
Cc1cc(NCc2ccccc2)n2ncc(-c3ccccc3)c2n1	none
COCCNc1nc(Nc2ccccc2Cl)c2sccc2n1	none (no result: TRPM1 prom inh, LMP1 NFkB inh)
